High-throughput results (PubChem)
APP transl inh – APP translation inhibition; inhibition, % at 2 µM; 190,000 tested, 0.82% active; SH-SY5Y APP 5'UTR-luciferase reporter, luminescence; AID 1285;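 active means inhibition above a set limit, derived from the sample mean plus 3 SD, cut at about 45% in these data; inconclusive means one replicate passes the limit while the other fails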
aSyn 5UTR inh – MLPCN primary screen, SNCA 5' untranslated region. AID 1813. inhibition, % (tested at 7.5 µM). 300,000 tested, 0.82% active. alpha-synuclein 5'UTR reporter, inhibitor activity; in the data active means inhibition above about 60%; inconclusive means no clear call, values can overlap the other calls;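 further: H4 neuroglioblastoma cells stably carrying SNCA 5'UTR luciferase fusion; 0% = DMSO wells and 100% = positive control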
BaF3 tox – reduces parental Ba/F3 cell viability, JAK2V617F counter-screen. inhibition, % at 5.6 µM. 220,000 tested, 1.1% active. CellTiter-Glo ATP luminescence;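 active means inhibition above a per-campaign cutoff, the mean inhibition of all tested compounds plus 3 SD, cut at about 27% in these data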;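 further: 0% = DMSO wells and 100% = JAK Inhibitor I control wells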
Ba/F3 V617F tox – loss of viability in JAK2V617F-driven Ba/F3 cells | Ba/F3 EpoR-JAK2V617F viability, ATP luminescence | inhibition, % at 5.6 µM | 220,000 tested, 1.1% active;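 active means inhibition above the campaign mean plus 3 SD over all tested compounds, cut at about 24% in these data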;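 further: cytokine-independent growth of Ba/F3 cells driven by EpoR plus mutant JAK2; 0% = DMSO-treated cells and 100% = JAK inhibitor I control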
IEC-6 tox – IEC-6 cytotoxicity, counter-screen for KLF5 inhibitors. luminescence viability. inhibition, % at 5 µM. 290,000 tested, 0.78% active. AID 1825;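 further: 0% = plate median of test compound wells and 100% = cytotoxic reference compound wells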
KLF5 inh – kruppel-like factor 5 inhibition; DLD-1 KLF5 promoter-luciferase reporter, luminescence; inhibition, % at 5 µM; 290,000 tested, 0.23% active; AID 1700;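 active means inhibition above a per-plate limit of that plate's mean compound inhibition plus 3 SD, cut at about 60% in these data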;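 further: 0% = DMSO wells and 100% = LY294002 at 200 µM; higher means less KLF5 promoter-driven luciferase light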
IEC-6 cytotox cf – IEC-6 cytotoxicity, confirmation assay. 1,900 tested, 63% active. inhibition, % at 5 µM. IEC-6 rat intestinal epithelial viability, luminescence. shares compounds with IEC-6 tox. AID 1907;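 further: 0% = vehicle and 100% = reference cytotoxic drug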
* marks the source's active call; other numbers are inactive results. This is a sample that favours compounds with a hit; in the whole collection about 2.2% have one here. Unless noted, no stated cut-off is given here; in the data, active means inhibition above about 22%; inactive means the rest.

Results for CCC(C)NC(=O)CCC(=O)OC1O[C@H]2OC3(C)CC[C@H]4[C@H](C)CCC(C1C)C24OO3 (some centres undefined) ?
aSyn 5UTR inh: 8.6; IEC-6 tox: 34.7*; KLF5 inh: 83.8*; IEC-6 cytotox cf: 22.9*

What do the screens show for `COc1cc2c(cc1OC)[C@@H]1C(=O)c3ccc4c(c3O[C@@H]1CO2)C[C@H](C(C)C)O4`?
aSyn 5UTR inh: 20.8; BaF3 tox: 65.3*; Ba/F3 V617F tox: 71.1*; IEC-6 tox: 34.6*; KLF5 inh: 28.0; IEC-6 cytotox cf: 24.8*

What do the screens show for `O=C(Nc1ccc(Cl)cc1)Nc1nccs1`?
APP transl inh: 60.1*; aSyn 5UTR inh: -47.3; BaF3 tox: 79.1*; Ba/F3 V617F tox: 84.8*; IEC-6 tox: 68.2*; KLF5 inh: 24.5; IEC-6 cytotox cf: 60.3*

What do the screens show for `CCCn1ncc(CN2CCCC(C(=O)c3cccc(OC)c3)C2)c1C` (centres undefined)?
APP transl inh: -7.3; aSyn 5UTR inh: -7.0; BaF3 tox: -0.5; Ba/F3 V617F tox: -4.2; IEC-6 tox: -0.2; KLF5 inh: 0.4

How did COC(=O)C(Cc1ccc(N(CCCl)CCCl)cc1)N=Cc1ccccc1O (centres undefined) do in these assays?
aSyn 5UTR inh: 27.4; IEC-6 tox: 90.4*; KLF5 inh: -12.3; IEC-6 cytotox cf: 77.8*

Results for CCN(CC)P(c1n(C)cc[n+]1C)N(CC)CC ?
APP transl inh: -9.1; aSyn 5UTR inh: -28.7; BaF3 tox: 6.8; Ba/F3 V617F tox: 3.9; IEC-6 tox: 1.3; KLF5 inh: -13.7

How did COc1cccc(OC)c1C1=NCC(=O)Nc2c1oc1ccc(Br)cc21 do in these assays?
APP transl inh: 92.7*; aSyn 5UTR inh: inconclusive; BaF3 tox: 39.4*; Ba/F3 V617F tox: 75.5*; IEC-6 tox: 34.1*; KLF5 inh: 35.5; IEC-6 cytotox cf: 56.7*

Results for COc1ccc(OC)c2c1CCC1NCCOC21 (centres undefined) ?
APP transl inh: 13.3; aSyn 5UTR inh: 17.3; BaF3 tox: 9.1; Ba/F3 V617F tox: -2.2; IEC-6 tox: -3.6; KLF5 inh: -17.0

How did COc1cc(C)c(CNCCc2c[nH]c3ccccc23)cc1C do in these assays?
aSyn 5UTR inh: 47.6; IEC-6 tox: 24.4*; KLF5 inh: -4.4; IEC-6 cytotox cf: 0.4

How did Cc1c(C)c2ccc(OCC(=O)N3C[C@H]4C[C@@H](C3)c3cccc(=O)n3C4)cc2oc1=O do in these assays?
aSyn 5UTR inh: 1.9; IEC-6 tox: -8.1; KLF5 inh: -14.0

How did O=C(Nc1nccs1)C(Cl)(Cl)Cl do in these assays?
APP transl inh: 5.2; aSyn 5UTR inh: -0.4; BaF3 tox: 4.9; Ba/F3 V617F tox: 1.7; IEC-6 tox: -1.8; KLF5 inh: -1.4

What do the screens show for `Nc1cc(Cl)c2nonc2c1[N+](=O)[O-]`?
APP transl inh: 96.2*; BaF3 tox: 1.7; Ba/F3 V617F tox: 47.0*; IEC-6 tox: 69.3*; KLF5 inh: 14.5; IEC-6 cytotox cf: 29.9*

What do the screens show for `COc1ccc(CNCCc2c[nH]c3ccccc23)c(OC)c1C`?
aSyn 5UTR inh: 47.9; IEC-6 tox: 14.4; KLF5 inh: -15.3
